Measurements taken from PubChem BioAssay (NCI).
This is part of a sample that, as a whole, favours compounds with a hit. Of some 83,000 tested, about 20% had one in any assay.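 Values shown are percent growth following 48 h exposure of cells in 96-well plates to a single concentration of compound; below 10 was considered active.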 Unmarked numbers belong to inactive results. The source made the active and inactive calls.

What was measured:
Assay in all cases: NCI-60 one-dose screen, 48 h (100 = growth as untreated, 0 = no growth, -100 = all killed)
Conditions in all cases: 10 µM unless noted
[1] = tested on: SR leukemia
[2] = tested on: RPMI-8226 leukemia
[3] = tested on: OVCAR-8 ovarian
[4] = tested on: OVCAR-5 ovarian
[5] = tested on: OVCAR-4 ovarian
[6] = tested on: SK-OV-3 ovarian
[7] = tested on: IGROV1 ovarian
[8] = tested on: OVCAR-3 ovarian
[9] = tested on: HS 578T breast
[10] = tested on: NCI/ADR-RES ovarian

Structure (SMILES) | growth [1] | growth [2] | growth [3] | growth [4] | growth [5] | growth [6] | growth [7] | growth [8] | growth [9] | growth [10]
c1ccc(Cn2cc3c(c2-c2ccccc2)CCc2cnoc2-3)cc1 | 37.3% | 46.7% | 84.5% | 96% | 86.2% | 88% | 76.6% | 56.7% | 71.5% | 40.6%
Cc1ccc(S(=O)(=O)OCC#CCOS(=O)(=O)c2ccc(C)cc2)cc1 | 10.8% | 20.2% | 34.6% | 112% | 73.4% | 98.3% | -40.2% (active) | 12.4% | 62.4% | 31%
C=CN(C(=O)N1CCN(c2cc3c(cc2F)c(=O)c(C(=O)O)cn3C2CC2)CC1)c1nc(-c2ccc(Cl)cc2)cs1 | 33.2% | 15.9% | 67.3% | 85.7% | 78.4% | 74.7% | 21.4% | 53.9% | 54.3% | 90.6%
CCCc1cc(=O)oc2c(C(=O)CC(C)C)c(O)c(CC=C(C)C)c(O)c12 | 14.3% | -12.6% (active) | 22.3% | 53.8% | 30.5% | 23.3% | 36.9% | 13.6% | 28.1% | 0.191% (active)
CC1SC(c2ccccc2O)N(NC(=O)CCC(=O)c2nc3ncccc3[nH]2)C1=O (stereo not given) | 109% | 93.1% | 97% | 107% | 92.8% | 92.3% | 70.1% | 97% | 90.2% | 89.6%
CC(C)(C)CC(C)(C)Nc1c(-c2c(O)c3ccccc3oc2=O)nc2sc3ccccc3n12 | 30.3% | 8.98% (active) | 22.2% | 66.9% | 41.9% | 30.4% | 29.5% | 55.2% | 30.1% | 40.1%
COc1ccc(C(O)c2cc3c(N)c(C(=O)Nc4cccc5ccccc45)sc3nc2C)cc1 (stereo not given) | 12.7% | 18.3% | 10.9% | 21.5% | 34.5% | 18.3% | 9.69% (active) | 0.772% (active) | -9.07% (active) | 4.32% (active)
O=C(CN1C(=O)S/C(=C\C(Cl)=C\c2ccccc2)C1=O)NC1CCS(=O)(=O)C1 (stereo not given) | 14.2% | 21.7% | 47.1% | 110% | 78.7% | 106% | 41.3% | 19.4% | 87.4% | 84%
N#Cc1c(-c2ccc(Br)cc2)nc2c(N=Nc3ccc(S(N)(=O)=O)cc3)c(N)nn2c1N | 41.2% | -13.6% (active) | 46.6% | 72.3% | 61.2% | 82.8% | 40.9% | 55.3% | 45.1% | 97%
CCN(CC)CCCC(Cc1ccccc1)Nc1c2ccc(Cl)cc2nc2ccc(OC)cc12 (stereo not given) | -27.4% (active) | -6.17% (active) | 36.4% | 71.1% | 30.8% | 101% | 32.7% | 77.4% | 52.2% | 45%
CCOC(=O)c1nnn(Cc2cc(=O)oc3ccc(O)cc23)c1C | 92.8% | 96.7% | 107% | 101% | 109% | 105% | 106% | 107% | 93.5% | 108%
COc1ccc(N/N=C/c2cn(-c3ccc(C(=O)O)cc3)nc2-c2cc3ccccc3oc2=O)cc1 | 44.8% | 51.6% | 65.4% | 70.2% | 79% | 99.1% | 71.5% | 74.1% | 106% | 67.6%
O=C(Nc1ccccc1O)c1ccc(CNc2ccnc(C(F)(F)F)c2)cc1 | 24.3% | 1.91% (active) | 38.8% | 76.6% | 52.5% | 58.6% | 59.9% | 76.2% | 50% | 18.4%
COc1ccc(C2[C@@H](c3ccccc3)C(=O)N2c2cc(OC)c(OC)c(OC)c2)cc1F (stereo not given in full) | -6.55% (active) | 6.59% (active) | 1.85% (active) | 65.1% | 59% | 4.86% (active) | 18.8% | 9.25% (active) | 31.3% | 11.9%
CCn1cc(Cc2cc(C(=O)Nc3cc4cc(OC)c(OC)cc4c(C)n3)ccc2Cl)cn1 | 10% | 29.6% | 34.6% | 103% | 58.2% | 57.9% | 69.5% | 38% | 49.5% | 22.5%
CCOC(=O)CC1CSC(N/N=C/c2ccc(F)c(Br)c2)=N1 (stereo not given) | 87.7% | 104% | 114% | 95.1% | 89.1% | 95.3% | 117% | 99.3% | 112% | 103%
CCCCCCCCCCCCCCCCCCOc1ccccc1CC(=O)NCC[N+](C)(C)C | 21.3% | 17.9% | 41.7% | 14.6% | 46.7% | 84.9% | -49.7% (active) | 35% | 61.8% | 99.3%
CCNC(=O)N1CCc2c(Br)c3c(c(OC)c2C1Cc1ccc(OC)cc1)OCO3 (stereo not given) | 33.1% | 44.3% | 49.8% | 74.4% | 54.3% | 27.6% | 35.7% | 7.18% (active) | 16.9% | 4.18% (active)
C#Cc1cccc(Nc2ncnc3cc(NC(=O)CCl)ccc23)c1 | -37.5% (active) | -43.7% (active) | -11.7% (active) | -91% (active) | -60.1% (active) | -0.177% (active) | -56.6% (active) | -88.7% (active) | -2.33% (active) | -28.6% (active)
C=C(C)[C@@H]1CC[C@]2(COC3CCCCO3)CC[C@]3(C)[C@H](CC[C@@H]4[C@@]5(C)C=C(C=O)C(=O)C(C)(C)[C@@H]5CC[C@]43C)[C@@H]12 (stereo not given in full) | -5.54% (active) | -6.13% (active) | -39.2% (active) | -19% (active) | -34.7% (active) | -40% (active) | -64.8% (active) | -65.1% (active) | -24.3% (active) | 1.89% (active)
CC1=C(Cl)C(=O)c2cc(C)ccc2C1=O | 89.3% | 99.6% | 92.4% | 107% | 103% | 105% | 103% | 105% | 104% | 105%
Nc1nc(C(=O)N/N=C/c2ccc(F)cc2)nn1-c1ccc(S(N)(=O)=O)cc1 | 98.5% | 91% | 97.5% | 104% | 98.4% | 105% | 91.5% | 102% | 101% | 98.3%
